Screens as filed in PubChem.
Only some compounds are listed: those with a hit (about 0.5% of all), similar ones and a draw of the others.
ERK EGF inh = EGF-driven ERK pathway inhibition | HEK293-V1b, EGF-stimulated phospho-ERK AlphaScreen | Potency, µM (top dose mostly 11.5 µM), for the others: top-dose activity change, negative = inhibition, usual class: inhibitors | 0.41% of 130,000 active | AID 1454;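 also: potency is read from the fitted curve at half-maximal effect; plate controls were stimulated vehicle wells for no effect and unstimulated vehicle basal for full effect; nearly all actives have a fitted effect of over 55% in size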
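In this qHTS, HEK293 cells with stable type-1 vasopressin (V1b) receptor were exposed to compound at 37C for 30 min, stimulated 5 min with EGF at 25 nM, lysed, and probed for phospho-ERK by AlphaScreen.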
CBFb RUNX1 block = inhibitors of human CBF-beta and RUNX1 interaction | 230,000 tested, under 10 active | Potency, µM (top dose mostly 59.8 µM), without a hit: top-dose activity, negative = inhibition, hits mostly inhibitors | AlphaScreen CBFb-His/RUNX1-biotin binding, biochemical | Q01196+Q13951; also: % of control where 0% means no effect
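His-tagged CBF-beta and biotinylated RUNX1 (30 nM each) were premixed 20 min at room temperature, exposed to compound for 15 min, then given nickel-chelate and streptavidin AlphaScreen beads (50 ng each). After 90 min, AlphaScreen signal was read.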
RGS12 GoLoco inh-1 = inhibitors of human Gai1-RGS12 GoLoco interaction (red fluorophore). 0.44% of 230,000 active. Gai1:RGS12 GoLoco peptide FP, rhodamine, 10 min. P63096. Potency, µM (highest dose often 61.6 µM), for inactives: at the highest dose activity, negative = inhibition, usual class: inhibitors. AID 880; active = well fitted inhibition curve with a large enough effect, not every such curve was filed as active; inactive = no such curve, though single readings can be large or run the other way; also: potency is read from the fitted curve at half-maximal effect; % is scaled to controls: 0 for no effect and ±100 for the full control effect; nearly all actives have a fitted effect of over 30% in size
Target sequence (P63096 whole entry, looked up): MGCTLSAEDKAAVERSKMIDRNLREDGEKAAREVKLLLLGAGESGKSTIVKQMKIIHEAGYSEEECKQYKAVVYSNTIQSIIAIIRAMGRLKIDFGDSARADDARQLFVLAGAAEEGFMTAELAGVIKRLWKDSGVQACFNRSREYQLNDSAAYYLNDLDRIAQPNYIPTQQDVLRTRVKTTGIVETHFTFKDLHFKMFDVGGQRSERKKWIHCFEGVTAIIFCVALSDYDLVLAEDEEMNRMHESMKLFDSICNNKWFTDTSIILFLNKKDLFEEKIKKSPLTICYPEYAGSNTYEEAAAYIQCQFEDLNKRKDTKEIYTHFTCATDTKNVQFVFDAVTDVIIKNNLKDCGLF
RGS12 GoLoco inh-2 = confirmation of human RGS12 GoLoco motif inhibitors; Potency, µM (top dose mostly 57.1 µM), for the others: at the highest dose activity, negative = inhibition, actives largely listed as inhibitors; shares compounds with RGS12 GoLoco inh-1; 50% of 110 active; Gai1/rhodamine-RGS12 GoLoco peptide fluorescence polarization
* hit, by the source's call; ? = inconclusive; . = no result given; ! = a repeat was not active; [ ] = remark or other dose. Unless noted, calls follow the shape of the dose curve; as a rule, active = well fitted curve in the direction sought with a large enough effect; inconclusive = small, poorly fitted or top-dose-only effect, or another doubt; inactive = no such curve, though single readings can be large; an effect the other way counts as inactive or inconclusive.

SMILES | ERK EGF inh | CBFb RUNX1 block | RGS12 GoLoco inh-1 | others
Cc1coc2c1CCC(C)C2 (centres undefined) | . | 7%[21.7 µM] | -65%
C=C1C(=O)O[C@@H]2C[C@@H](C)[C@@H]3C=CC(=O)[C@@]3(C)[C@@H](OC(=O)CC(=O)O[C@H]3[C@@H]4C(=C)C(=O)O[C@@H]4C[C@@H](C)[C@@H]4C=CC(=O)[C@]43C)[C@H]12 | 4.5µM* | -18% | -28%
CCCOCCN(C(=O)CCl)c1c(CC)cccc1CC | . | 16% | .
CC1(C)[C@@H]2CC[C@]1(C)CN(CCC[N+](C)(C)C)C2 | . | . | 6%[14.2 µM]
FC(F)(F)c1nc2ccc(SSc3ccc4nc(C(F)(F)F)[nH]c4c3)cc2[nH]1 | . | . | -3%[14.2 µM]
CCCCC/C=C\C/C=C\C/C=C\C/C=C\CCCC(=O)N(Cc1ccc(O)c(Cl)c1)Cc1ccc(O)c(Cl)c1 | . | 10% | 40µM*
C=C(C)c1ccccc1 (tested in a mixture with another compound) | . | . | 4%[14.2 µM]
CC(C)N1C(=O)CC2(CC[N+](C)(CCOC(=O)C(O)(c3ccccc3)c3ccccc3)CC2)C1=O (centres undefined) | . | 2% | 16µM*
O=[As](O)(O)c1ccc(Cc2ccc([As](=O)(O)O)cc2)cc1 | . | . | 1%[14.2 µM]
CS(=O)(=O)O[C@H]1CN2CCC1CC2 | . | . | 5%[14.2 µM]
NCC1OC(O[C@@H]2[C@H](O)[C@@H](OC3C(O)C(N)CC(N)C3OC3OC(CO)C(O)C(O)C3N)O[C@@H]2CO)C(N)C(O)C1O (some centres undefined) | -2% | -20% | 3%
CC(=O)O[C@H]1CC[C@H]2[C@@H]3CCC4=C[C@@H](C5SCCS5)[C@H](OC(C)=O)C[C@]4(C)[C@H]3CC[C@@]12C | . | . | 6%[14.2 µM]
CCNC(=O)[C@@H]1O[C@@H](n2cnc3c(N)ncnc32)[C@H](O)[C@H]1O | -14% | -5%[21.7 µM] | 1%
C[n+]1c(/C=C\c2ccc(O)c3ncccc23)[se]c2ccccc21 | . | . | 123%[14.2 µM]
O=c1c2ccccc2[se]n1-c1ccccc1 | 17%[57.5 µM] | ? | 2.8µM*!
N[C@H](Cc1ccc2oc3cc(=O)c4ccccc4c-3nc2c1)C(=O)O | . | . | 3.5µM*
CCNC(=O)[C@H]1O[C@@H](n2cnc3c(N)ncnc32)[C@H](O)[C@@H]1O | 8.9µM* | 13% | 7%
CCCCC(=O)Cl | . | -1%[21.7 µM] | 1%
CCSCC[C@H](N)C(=O)O | . | . | -4%[14.2 µM]
C=CCN1C(=O)NC(=O)/C(=C/C=C/c2ccccc2)C1=O | 22µM* | 5% | -23%
O=C(Cl)/C=C/C(=O)Cl | . | 2%[21.7 µM] | 12%
CCCC[N+]12CCC(CC1)C(Cc1ccccc1)C2 (centres undefined) | -5%[57.5 µM] | 3% | 2% | RGS12 GoLoco inh-2=4%
CN(N=O)c1cc(O)ccc1O | -5% | . | 5.6µM* | RGS12 GoLoco inh-2=?
CC1Oc2cc3c(-c4c(O)cc(O)c5c(O)c6c(cc45)OC(C)C(C)C6=O)c(O)cc(O)c3c(O)c2C(=O)C1C (centres undefined) | 16µM* | . | 3%
O=C1C=CC(=O)C=C1 | 3% | 16% | 1.8µM*!
SMILES | ERK EGF inh | CBFb RUNX1 block | RGS12 GoLoco inh-1 | others
CCCC[N+]12CCC(CC1)C(C(O)(c1ccccc1)c1ccccc1)C2 (centres undefined) | 0%[57.5 µM] | -2% | -13%
C=CC=O | . | -7%[21.7 µM] | -18%
COc1cc2cc(c1Cl)N(C)C(=O)C[C@H](OC(=O)C(C)C)[C@]1(C)O[C@@H]1[C@@H](C)[C@H]1C[C@](O)(NC(=O)O1)[C@@H](OC)/C=C\C=C(\C)C2 | . | . | 7%[14.2 µM]
C[N+]1(C)C2CCC1CC(OC(=O)c1ccco1)C2 (centres undefined) | 0%[57.5 µM] | 3% | 10µM*
CCn1c(C)[n+](CC(O)COCC2CC=CCC2)c2ccccc21 (centres undefined) | . | -2% | 2.2µM* | RGS12 GoLoco inh-2=14µM*
O=c1c2ccccc2nc(-c2ccccc2)n1-n1cccc1 | . | -1% | -13%
O=C(O)C[C@H]1NCc2cc3ccccc3nc21 | . | . | 3%[14.2 µM]
CC1(C)C[C@H]2C=C(C=O)[C@]3(C=O)C[C@]3(C)[C@H]2C1 | 10µM* | -10% | -27%
C[N+]12CCC(CC1)C(C(O)(c1ccccc1)c1cccs1)C2 (centres undefined) | . | 8% | 3.5µM* | RGS12 GoLoco inh-2=25µM*
COC(=O)/C(C)=C\CC12OC(C)(C)C3CC(C=C4C(=O)c5c(OC)c6c(c(CC=C(C)C)c5OC431)OC(C)(CCC=C(C)C)C=C6)C2=O (centres undefined) | ? | . | -1%
CN(C(=O)Cc1ccc(Cl)c(Cl)c1)[C@H](CN1CCCC1)c1cccc(N=C=S)c1 | 4% | -3%[21.7 µM] | 9%
O=C(Oc1ccc(S(=O)(=O)F)cc1F)c1ccccc1Cl | . | . | 6%[14.2 µM]
CC[C@H]1CN2CCc3cc(OC)c(OC)cc3[C@H]2C[C@@H]1C[C@H]1NCCc2c1[nH]c1ccc(O)cc21 | . | . | 2%[14.2 µM]
Nc1c(C(=O)Nc2ccc([As](=O)(O)O)cc2)cnc2nnnn12 | . | . | 4%[14.2 µM]
O=C(O)c1cccc([As]=[As]c2cccc(C(=O)O)c2)c1 (centres undefined) | . | . | 3%[14.2 µM]
CCCCC(CC)COC(=O)c1ccc(C(=O)OCC(CC)CCCC)c(C(=O)OCC(CC)CCCC)c1 (centres undefined) | . | 19%[21.7 µM] | 8%
BrCCBr | . | -7%[21.7 µM] | 1%
C=C(CC1CC(O)[C@]2(C)OC3CC4OC5C[C@]6(C)O[C@]7(C)CCC8OC9C[C@]%10(C)OC%11C(C)=CC(=O)OC%11CC%10OC9C[C@@H](C)C8OC7CC6O[C@]5(C)C/C=C\C4OC3CC2O1)C(=O)O (some centres undefined) | -12%[57.5 µM] | 3% | -4%
O=C(O)[C@@H](O)[C@@H](O)C1[O][Sb][O][C@@H]1CO (some centres undefined) | . | . | 4%[14.2 µM]
CN1C[C@H](C(=O)N[C@@]2(C)O[C@@]3(O)[C@H]4CCCN4C(=O)[C@@H](Cc4ccccc4)N3C2=O)C=C2c3cccc4[nH]cc(c34)C[C@@H]21 | . | . | 8%[14.2 µM]
CCOC(C(=O)OCCC[N+](C)(CC)CC)(c1ccccc1)c1ccccc1 | . | 1% | -5%
Cc1ccc(NC(=O)c2snnc2C)cc1Cl | -40% | 4% | 4%
C[N+]12CCC(CC1)C(=C(c1ccccc1)c1ccccc1)C2 | 13% | 2% | 11µM* | RGS12 GoLoco inh-2=14µM*
ClC(Cl)C(Cl)Cl | . | -6%[21.7 µM] | 4%
C[N+]1(C)C2CCC1CC(OC(=O)c1c[nH]c3ccccc13)C2 (centres undefined) | 4% | 13% | 14%
SMILES | ERK EGF inh | CBFb RUNX1 block | RGS12 GoLoco inh-1 | others
O[N+]1=CC=CCC1=S.On1ccccc1=S.[Zn] | 20µM* | -4% | 0%
CN1CCc2cc(O)cc3c2C1Cc1ccc(O)c(O)c1-3 (centres undefined) | 17% | ? | 37%
c1ccc(CCN2CCCCCC2)nc1 | . | . | -1%[14.2 µM]
CC(=O)[O-].CC(=O)[O-].O.O.O.[Pb+2] | . | ? | 0%
CC[C@]1(O)CC(O[C@@H]2CC(N(C)C)C(O)C(C)O2)c2c(cc3c(c2O)C(=O)c2c(O)ccc(O)c2C3=O)C1C(=O)OC (some centres undefined) | -1% | ? | 10%
CCCCC/C=C\C/C=C\C/C=C\C/C=C\CCCC(=O)NCCc1ccc(O)c(O)c1 | -11% | -10% | -11%
O=C(Nc1ccccc1)c1ccccc1I | . | 25% | .
